“And” between values parts separate entries of the source, which are not always exact repeats. Equal entries are not always repeated. Results filed as inconclusive are left out. The source holds several records for some structures; these can differ, active in one and inactive in another. The source made the active and inactive calls. Calls come from the whole dose curve; as a rule, active = well fitted curve in the direction sought with a large enough effect in the repeat runs; inconclusive = weak or mixed curves; inactive = no such curve, though single readings can be large; an effect the other way counts as inactive or inconclusive.
Columns and labels:
[1] = qHTS RealTime-Glo MT Cell Viability Assay in HepG2 cells - 40 hour (AID 1224870); note: nearly all actives have a fitted effect of over 50% in size
Outline: (§1)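 HepG2 cells mixed with RealTime-Glo MT reagents (NanoLuc plus cell-permeant prosubstrate) were seeded at 600 cells/well, incubated 5 h at 37 C/5% CO2, then pinned with compounds in DMSO; nonlytic luminescence tracked viability during 40 h treatment.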

[2] = A CellTox Green Cytotoxicity Assay to monitor cytotoxicity in HEK293 cells - 40 hour (AID 1224871); note: nearly all actives have a fitted effect of over 45% in size
Outline: (§2)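 Each value comes from one timepoint of a single continuous run in which HEK293 cells with CellTox Green were exposed to compound for up to 40 h at 37 C, dye fluorescence rising with cell death.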

[3] = qHTS RealTime-Glo MT Cell Viability Assay in HEK293 cells - 16 hour (AID 1224872); note: nearly all actives have a fitted effect of over 50% in size; note: potency is the fitted concentration of half-maximal effect
Outline: (§3)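 HEK293 cells seeded with NanoLuc/prosubstrate reagent, rested 5 h at 37 C, then dosed and kept at 37 C up to 40 h. Nonlytic real-time luminescence from viable cells read at 0, 8, 16, 24, 32 and 40 h.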

[4] = qHTS RealTime-Glo MT Cell Viability Assay in HepG2 cells - 8 hour (AID 1224873); note: nearly all actives have a fitted effect of over 55% in size
Outline: as §1

[5] = qHTS RealTime-Glo MT Cell Viability Assay in HEK293 cells - 40 hour (AID 1224874); conditions: RealTime-Glo luminescence; max response: stronger effect = lower value; note: nearly all actives have a fitted effect of over 50% in size; note: potency is the fitted concentration of half-maximal effect
Outline: (§4)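 qHTS format; HEK293 cells with NanoLuc/prosubstrate reagent, 37 C/5% CO2 for 5 h pre-dosing; compounds 23 nL in DMSO; luminescence at each time point reflects viable cells.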

[6] = A CellTox Green Cytotoxicity Assay to monitor cytotoxicity in HEK293 cells - 24 hour (AID 1224875); note: series mostly up to about 77 µM; nearly all actives have a fitted effect of over 45% in size
Outline: as §2

[7] = A CellTox Green Cytotoxicity Assay to monitor cytotoxicity in HepG2 cells - 16 hour (AID 1224876); note: nearly all actives have a fitted effect of over 45% in size; note: potency is the fitted concentration of half-maximal effect
Outline: (§5)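 Continuous culture of HepG2 cells with a membrane-impermeant DNA dye; rising fluorescence marks dead cells. Compound exposure lasted up to 40 h at 37 C, with reads every 8 h from 0 h.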

[8] = qHTS RealTime-Glo MT Cell Viability Assay in HepG2 cells - 32 hour (AID 1224877); note: nearly all actives have a fitted effect of over 55% in size
Outline: (§6)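 HepG2 cells (600/well) were dispensed with RealTime-Glo reagents, incubated 5 h at 37 °C, then treated with compounds in DMSO for up to 40 h. Nonlytic NanoLuc luminescence reflecting viable cells was read at each stated time point.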

[9] = A CellTox Green Cytotoxicity Assay to monitor cytotoxicity in HepG2 cells - 24 hour (AID 1224878); note: nearly all actives have a fitted effect of over 45% in size; note: potency is the fitted concentration of half-maximal effect
Outline: as §5

[10] = A CellTox Green Cytotoxicity Assay to monitor cytotoxicity in HepG2 cells - 40 hour (AID 1224879); note: nearly all actives have a fitted effect of over 40% in size; note: potency is the fitted concentration of half-maximal effect
Outline: as §5

[11] = qHTS RealTime-Glo MT Cell Viability Assay in HEK293 cells - 0 hour (AID 1224880); note: nearly all actives have a fitted effect of over 45% in size; note: potency is the fitted concentration of half-maximal effect
Outline: as §4

[12] = A CellTox Green Cytotoxicity Assay to monitor cytotoxicity in HEK293 cells - 32 hour (AID 1224881); note: nearly all actives have a fitted effect of over 40% in size
Outline: as §2

[13] = A CellTox Green Cytotoxicity Assay to monitor cytotoxicity in HepG2 cells - 0 hour (AID 1224882); note: nearly all actives have a fitted effect of over 35% in size; note: potency is the fitted concentration of half-maximal effect
Outline: as §5

[14] = A CellTox Green Cytotoxicity Assay to monitor cytotoxicity in HepG2 cells - 32 hour (AID 1224883); note: nearly all actives have a fitted effect of over 50% in size; note: potency is the fitted concentration of half-maximal effect
Outline: as §5

[15] = A CellTox Green Cytotoxicity Assay to monitor cytotoxicity in HEK293 cells - 8 hour (AID 1224884); note: nearly all actives have a fitted effect of over 35% in size
Outline: as §2

[16] = qHTS RealTime-Glo MT Cell Viability Assay in HepG2 cells - 16 hour (AID 1224885); note: nearly all actives have a fitted effect of over 50% in size
Outline: as §6

[17] = qHTS RealTime-Glo MT Cell Viability Assay in HEK293 cells - 24 hour (AID 1224886); note: nearly all actives have a fitted effect of over 50% in size; note: potency is the fitted concentration of half-maximal effect
Outline: as §3

[18] = qHTS RealTime-Glo MT Cell Viability Assay in HEK293 cells - 8 hour (AID 1224887); note: nearly all actives have a fitted effect of over 50% in size; note: potency is the fitted concentration of half-maximal effect
Outline: as §4

[19] = A CellTox Green Cytotoxicity Assay to monitor cytotoxicity in HEK293 cells - 16 hour (AID 1224888); note: nearly all actives have a fitted effect of over 35% in size
Outline: as §2

[20] = qHTS RealTime-Glo MT Cell Viability Assay in HepG2 cells - 0 hour (AID 1224889); note: nearly all actives have a fitted effect of over 50% in size; note: potency is the fitted concentration of half-maximal effect
Outline: as §6
% is set by controls: 0 for no effect and ±100 for the full control effect.

O=S(=O)(O)CCS
inactive: Potency [1] | Potency [2] | Potency [3] | Potency [4] | max response [5] 0.917% and -2.58% | Potency [6] | Potency [7] | Potency [8] | Potency [9] | Potency [10] | Potency [11] | Potency [12] | Potency [13] | Potency [14] | Potency [15] | Potency [16] | Potency [17] | Potency [18] | Potency [19] | Potency [20]

OCCOCCOCCOCCO
inactive: Potency [1] | Potency [2] | Potency [3] | Potency [4] | max response [5] 0.824% and 6.75% | Potency [7] | Potency [8] | Potency [9] | Potency [10] | Potency [11] | Potency [12] | Potency [13] | Potency [14] | Potency [15] | Potency [16] | Potency [17] | Potency [18] | Potency [19] | Potency [20]

CC1(C)O[C@@H]2C[C@H]3[C@@H]4C[C@H](F)C5=CC(=O)CC[C@]5(C)[C@H]4[C@@H](O)C[C@]3(C)[C@]2(C(=O)CO)O1
43.6 µM (active) and inactive: Potency [10] | Potency [14]
active: Potency [11] 17.4 µM and 10.7 µM | Potency [20] 1.23 µM and 2.68 µM
49 µM (active) and inactive: Potency [7] | Potency [9]
38.9 µM (active) and inactive: Potency [13]
inactive: Potency [1] | Potency [2] | Potency [3] | Potency [4] | max response [5] -22.4% and 2.26% | Potency [6] | Potency [8] | Potency [15] | Potency [16] | Potency [17] | Potency [18] | Potency [19]

Cc1cc(NS(=O)(=O)c2ccc(N)cc2)no1
inactive: Potency [1] | Potency [2] | Potency [3] | Potency [4] | max response [5] 3.11% and 0.646% | Potency [6] | Potency [7] | Potency [8] | Potency [9] | Potency [10] | Potency [11] | Potency [13] | Potency [14] | Potency [15] | Potency [16] | Potency [17] | Potency [18] | Potency [19] | Potency [20]

CC(C)(N=C=O)c1cccc(C(C)(C)N=C=O)c1
inactive: Potency [1] | Potency [2] | Potency [3] | Potency [4] | max response [5] 0.966% | Potency [6] | Potency [7] | Potency [8] | Potency [9] | Potency [10] | Potency [11] | Potency [12] | Potency [13] | Potency [14] | Potency [15] | Potency [16] | Potency [17] | Potency [18] | Potency [19] | Potency [20]

NCCNCCNCCNCCN
inactive: Potency [1] | Potency [2] | Potency [3] | Potency [4] | max response [5] 1.39% and 5.6% | Potency [6] | Potency [7] | Potency [8] | Potency [9] | Potency [10] | Potency [11] | Potency [13] | Potency [14] | Potency [15] | Potency [16] | Potency [17] | Potency [18] | Potency [19] | Potency [20]

CC#C[C@]1(O)CC[C@H]2[C@@H]3CCC4=CC(=O)CCC4=C3[C@@H](c3ccc(N(C)C)cc3)C[C@@]21C
inactive: Potency [1] | Potency [2] | Potency [4] | Potency [6] | Potency [7] | Potency [9] | Potency [10] | Potency [11] | Potency [12] | Potency [13] | Potency [14] | Potency [15] | Potency [16] | Potency [19] | Potency [20]
active: Potency [3] 49 µM | Potency [5] 49 µM | Potency [17] 49 µM | Potency [18] 43.6 µM

O=C1CCCCC1
inactive: Potency [1] | Potency [2] | Potency [3] | Potency [4] | max response [5] 4.63% and 22.1% | Potency [6] | Potency [7] | Potency [8] | Potency [9] | Potency [10] | Potency [11] | Potency [13] | Potency [14] | Potency [15] | Potency [16] | Potency [17] | Potency [18] | Potency [19] | Potency [20]

C=C(C)C(=O)OCCCCCCCCCCCC
inactive: Potency [1] | Potency [2] | Potency [3] | Potency [4] | max response [5] 0.0102% and 4.38% | Potency [6] | Potency [7] | Potency [8] | Potency [9] | Potency [10] | Potency [11] | Potency [12] | Potency [13] | Potency [14] | Potency [15] | Potency [16] | Potency [17] | Potency [18] | Potency [19] | Potency [20]

Nc1nc2ncc(CNc3ccc(C(=O)N[C@@H](CCC(=O)O)C(=O)O)cc3)nc2c(=O)[nH]1
inactive: Potency [1] | Potency [2] | Potency [3] | Potency [4] | max response [5] 21.4% and 0.94% | Potency [7] | Potency [8] | Potency [9] | Potency [10] | Potency [11] | Potency [12] | Potency [13] | Potency [14] | Potency [15] | Potency [16] | Potency [17] | Potency [18] | Potency [19] | Potency [20]

COCC(C)O (stereo unspecified)
inactive: Potency [1] | Potency [2] | Potency [3] | Potency [4] | max response [5] -1.03% and -1.56% | Potency [6] | Potency [7] | Potency [8] | Potency [9] | Potency [10] | Potency [11] | Potency [13] | Potency [14] | Potency [15] | Potency [16] | Potency [17] | Potency [18] | Potency [19] | Potency [20]

CC1=C(CC(=O)O)c2cc(F)ccc2/C1=C\c1ccc(S(C)=O)cc1 (stereo unspecified)
inactive: Potency [1] | Potency [2] | Potency [3] | Potency [4] | max response [5] 14% and 12.3% | Potency [6] | Potency [7] | Potency [8] | Potency [9] | Potency [10] | Potency [11] | Potency [13] | Potency [14] | Potency [15] | Potency [16] | Potency [17] | Potency [18] | Potency [19] | Potency [20]

— PubChem BioAssay (Tox21)
